# Compounds with a hit are over-represented: about 3.3% of the library has one in this group of screens.
# PfGluPho inh: PfG6PD (Plasmodium falciparum) enzyme inhibition. AID 504690. 350,000 tested, 0.78% active. PfGluPho enzyme, NADPH resazurin-diaphorase fluorescence. inhibition, % at 20 µM;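 active = inhibition reaching at least a set limit at 20 µM in the primary screen, cut at about 59% in these data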;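 also: 0% = DMSO wells with substrate and 100% = DMSO wells lacking glucose-6-phosphate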
# M18AAP inhibitor: blocks P. falciparum M18 aspartyl aminopeptidase | recombinant PfM18AAP, H-Glu-NHMec fluorogenic cleavage | inhibition, % at 7.35 µM | 290,000 tested, 1.2% active | AID 1822;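 active = inhibition above the campaign mean inhibition over all tested compounds plus 3 SD, cut at about 28% in these data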;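 also: 0% = plate median of test compound wells and 100% = 2 mM ZnCl2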
# MBD2 DNA inh: blocks human MBD2 binding to methylated DNA | TR-FRET, MBD2 binding to methylated oligonucleotide | inhibition, % at 4.4 µM | 370,000 tested, 0.31% active; in the data active = inhibition above about 13%
# UHRF1 MBD2 ctr: UHRF1 methyl-DNA binding inhibition | Q96T88 | UHRF1 binding to methylated oligo, TR-FRET | inhibition, % at 4.4 µM | 370,000 tested, 0.75% active | AID 687016; in the data active = inhibition above about 21%;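 also: UHRF1 SRA domain binding a hemimethylated CpG hairpin DNA probe; 0% = median of test compound wells and 100% = reference inhibitor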
# PRMT1 inh: blocks human protein arginine methyltransferase 1; Q99873; recombinant PRMT1, activity-based probe fluorescence polarization; inhibition, % at 2.79 µM; 370,000 tested, 1.3% active;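 active = inhibition above about 21% made by adding two undisclosed values, limit read from the data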
# Target sequence (Q99873 whole entry, looked up): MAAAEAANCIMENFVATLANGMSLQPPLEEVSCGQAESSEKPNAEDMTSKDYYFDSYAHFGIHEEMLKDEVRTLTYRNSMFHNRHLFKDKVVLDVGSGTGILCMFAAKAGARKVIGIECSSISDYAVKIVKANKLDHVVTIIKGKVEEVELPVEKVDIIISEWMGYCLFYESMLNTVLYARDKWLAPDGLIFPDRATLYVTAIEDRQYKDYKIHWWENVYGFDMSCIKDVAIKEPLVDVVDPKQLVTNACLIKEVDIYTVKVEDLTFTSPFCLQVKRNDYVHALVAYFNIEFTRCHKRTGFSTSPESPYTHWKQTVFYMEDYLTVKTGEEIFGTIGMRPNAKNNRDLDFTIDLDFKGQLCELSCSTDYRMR
# PfGluPho conf: confirmation of Plasmodium falciparum G6PD inhibitors | 2,400 tested, 34% active | inhibition, % at 20 µM | shares compounds with PfGluPho inh | recombinant PfGluPho, NADPH-diaphorase-resazurin fluorescence;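 active = inhibition of at least 50% at 20 µM in any single replicate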;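 also: 0% = DMSO with substrate and 100% = DMSO lacking glucose-6-phosphate substrate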
# Diaph ctr 10uM: inhibits diaphorase or oxidizes, flagging false PfG6PD hits. shares compounds with PfGluPho inh. diaphorase-coupled resazurin reduction, fluorescence, NADPH 10 uM. inhibition, % at 20 µM. 820 tested, 39% active. AID 504862;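 active = average inhibition reaching 50% or more with the compound at 20 µM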;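 also: resorufin red fluorescence formed as diaphorase reduces resazurin using NADPH; 0% = DMSO with enzyme and 100% = DMSO without enzyme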
# Diaph ctr 30uM: diaphorase inhibition or oxidation at 30 uM NADPH; shares compounds with PfGluPho inh; Diaphorase/resazurin coupled assay, resorufin fluorescence; inhibition, % at 20 µM; 820 tested, 29% active; AID 504863;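 active = inhibition averaging 50% or more, tested at 20 µM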;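 also: 0% = DMSO with enzyme and 100% = DMSO wells lacking diaphorase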
# Numbers without * were called inactive; . = no result shown.
SMILES,PfGluPho inh,M18AAP inhibitor,MBD2 DNA inh,UHRF1 MBD2 ctr,PRMT1 inh,PfGluPho conf,others
COc1ccc([C@H]2C(C#N)=C([S-])N[C@](C)(O)[C@@H]2[n+]2ccccc2)cc1,69*,11,2,-1,21,38,
O=C(OCCN1CCCC12CCC(c1ccccc1)CC2)c1ccccc1 (stereo not drawn),.,.,-1,-1,4,.,
CCCCOC(=O)C1=C(C)Nc2ncnn2C1c1ccc(OC)c(OC)c1 (stereo not drawn),34,1,4,6,-2,.,
C=CCOc1ccc(CNc2ccc3[nH]c(=O)[nH]c3c2)cc1OC,85*,-23,-3,2,3,66*,Diaph ctr 10uM=15;Diaph ctr 30uM=19
COc1ccc(C)cc1Nc1nc(-c2c[nH]c3ccccc23)cs1,60*,0,-3,1,10,-8,
CCOC(=O)c1nc(NCc2ccccc2)sc1C,68*,25,-1,-2,7,26,
COc1ccc(-n2c(C)cc(/C=N/Nc3nnc(C)n3N)c2C)cc1,66*,48*,-2,9,7,44,
COc1ccc(-n2c(CCc3ccccc3)n[nH]c2=S)cc1,43,10,-2,-2,2,.,
Cc1ccc(-n2c(SCC(=O)Nc3cc(C)on3)nc3c(c2=O)SC(C)C3)cc1 (stereo not drawn),84*,-6,-2,0,-3,31,
CCOc1ccccc1OCc1nn2c(COc3ccccc3)nnc2s1,69*,13,4,-1,13,27,
Cc1sc(NC(=O)/C=C/C(=O)O)c(C(N)=O)c1-c1ccc(C(C)(C)C)cc1,11,-4,4,3,14,.,
CCCNCC(=O)Nc1sc2c(c1C(=O)Nc1c(C)n(C)n(-c3ccccc3)c1=O)CCCC2,10,.,8,6,6,.,
CCc1c(C)sc(NC(=O)c2ccoc2C)c1C(N)=O,94*,40*,-5,1,13,44,
CC(=O)CSc1ccc(-c2nc3cc(C)c(C)cc3[nH]2)cn1,67*,-3,0,1,5,20,
CCC1CCCCN1C(=S)NC(=O)c1cccs1 (stereo not drawn),1,14,-4,-3,1,.,
Nc1ccc(C(=O)OCc2nc3cc4ccccc4cc3[nH]2)cc1,63*,3,-3,-2,5,27,
O=C(Nc1ccc(N2CCCC2)c(Cl)c1)c1ccc([N+](=O)[O-])cc1,12,-2,3,1,2,.,
COc1ccc(Cl)cc1S(=O)(=O)N1CCC(C(=O)NCc2ccccn2)CC1,-3,.,3,0,1,.,
CCOc1cccc(CNc2ccc(O)cc2)c1OCc1ccc(Cl)cc1,70*,20,-7,-5,4,-1,
CCC[C@H]1[C@@H](OC(=O)NCCc2ccccc2)CC[C@@]23CCCN2C(=O)CCC[C@@H]13,.,.,0,0,1,.,
CCc1nccn1CC(=O)c1ccc(O)c(O)c1,.,.,4,13,1,.,
COC(=O)[C@]12C[C@H](CC(=O)NCC3CCCCC3)C(=O)N(CCC3=CCCCC3)C1=C[C@H](C(C)(C)C)O[C@@H]2C,.,.,-3,0,4,.,
C/C(=N\Nc1nc2c(s1)CCCC2)c1ccc(Cl)cc1,66*,23,-4,-9,7,-15,
COc1cccc(N/N=C/c2cccc(Br)c2O)c1,30,-2,3,-2,11,.,
O=C1/C(=C\c2ccc(O)cc2)SC(=S)N1c1cccnc1,-21,16,0,-2,5,.,
SMILES,PfGluPho inh,M18AAP inhibitor,MBD2 DNA inh,UHRF1 MBD2 ctr,PRMT1 inh,PfGluPho conf,others
COC(=O)C[C@H]1CC[C@H]2[C@H](COc3ccc(NC(=O)c4cccs4)cc3C(=O)N2C)O1,.,.,2,-1,-1,.,
CCOC(=O)c1c2ccc(OCC(=O)NN)cc2n2ccccc12,47,8,1,11,2,59*,Diaph ctr 10uM=61*;Diaph ctr 30uM=38
Cc1ccc(Cl)cc1NC1=C/C(=N\S(=O)(=O)c2cccs2)c2ccccc2C1=O,95*,-4,-4,-4,0,58*,Diaph ctr 10uM=39;Diaph ctr 30uM=41
c1ccc(C2=Nn3c(nnc3-c3ccco3)SC2)cc1,-2,1,0,-8,5,.,
CCCC1CCC2(CC1)CCC2OC(=S)NCCc1ccc(Cl)cc1 (stereo not drawn),.,.,1,0,1,.,
O=C(NCSc1ccccc1)c1ccccc1,4,.,3,20,2,.,
CCN(CC(=O)Nc1c(F)cccc1F)C(=O)c1ccc2ccccc2n1,-5,.,-1,4,1,.,
O=C(Nc1ccc(Oc2cccnc2)cc1)c1cccc([N+](=O)[O-])c1,61*,-1,.,.,.,29,
Clc1ccc(C2=Nn3c(Cn4nnc5ccccc54)nnc3SC2)cc1,63*,1,9,0,14,46,
Oc1ccc(NCc2ccccc2OCc2ccccc2F)cc1,76*,7,-2,0,12,42,
COc1cc(C(=O)ON=C2C=C(C)C(=O)C(C)=C2)cc(OC)c1OC,80*,-11,-1,3,6,64*,Diaph ctr 10uM=-1;Diaph ctr 30uM=8
COc1ccc(NC(C)C(=O)N/N=C/c2cc(Br)ccc2OC)cc1 (stereo not drawn),86*,1,-3,0,3,62*,Diaph ctr 10uM=47;Diaph ctr 30uM=41
COc1ccc(C(C[N+](=O)[O-])c2c(-c3ccccc3)cc3ccccn23)cc1OC (stereo not drawn),22,21,-2,-5,3,.,
C/C(=C/c1[nH]c(N)[n+](CC2CC2)c1Cc1ccccc1)Cn1[nH]c(=O)n(-c2ccccc2)c1=O,.,.,1,-3,-4,.,
COc1cc(N)c2ncccc2c1Cl,60*,.,-19,5,8,73*,Diaph ctr 10uM=22;Diaph ctr 30uM=23
COc1ccc(Br)cc1/C=N/N1C(=O)CSC1=S,-7,21,-4,-7,15,.,
Cn1c(SCC2CCC2)nnc1-c1ccco1,.,.,1,1,0,.,
O=C1CSC(=S)N1N=Cc1c[nH]c2ccc(Br)cc12,29,.,-4,-14,3,.,
O=C(Nc1nccc(-c2cccs2)n1)c1ccccc1Cl,142*,-1,-1,3,1,110*,Diaph ctr 10uM=102*;Diaph ctr 30uM=81*
CC1CCC2(CC1)NC(=O)N(CC(=O)Nc1cc(S(=O)(=O)N3CCCC3)ccc1Cl)C2=O (stereo not drawn),-10,.,-5,-1,-8,.,
Cc1ccc(S(=O)(=O)Nc2ccccc2N2CCOCC2)cc1,62*,8,-3,2,-1,39,
